Assay [1] deals with TRPC4 beta (transient receptor potential cation channel C4), mouse. Briefly: activators of mouse TRPC4 channel, confirmation, cell-based, Fluo4 calcium, HEK293 TRPC4beta/mu-opioid, duplicates, 10 µM (AID 2426;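 active = fluorescence ratio normalized to control raised more than 50% in primary screen plus both repeat runs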). The following applies: Fluo4 calcium fluorescence, at 10 µM; stronger effect = higher value.
Assay [2] concerns transient receptor potential cation channel C4 beta (TRPC4), mouse. Briefly: activators of mouse TRPC4 channel, confirmation, cell-based, second round, Fluo4, HEK293 TRPC4beta/mu-opioid, 1 µM (AID 2461;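 active = primary screen active and over 50% activation in each of two duplicate runs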). The following applies: Fluo4 calcium fluorescence, at 1 µM; stronger effect = higher value.
Assay [3] relates to TRPC4 (transient receptor potential cation channel C4 beta), mouse. The experiment in a line: positive allosteric modulators of mouse TRPC4, confirmation, cell-based, second round, Fluo-4, HEK293 TRPC4beta/mu-opioid, 1 µM (AID 2554). The following applies: DAMGO EC20, Fluo-4 calcium flux, at 1 µM; stronger effect = higher value.
In assay [4] the test system is TRPC4 beta (transient receptor potential cation channel C4), mouse. The experiment in a line: positive allosteric modulators of mouse TRPC4, confirmation, cell-based, Fluo-4, HEK293 TRPC4beta/mu-opioid (AID 2555;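 active = primary screen hit whose calcium fluorescence ratio, in both repeats, exceeds the weak agonist control mean by 3 SD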). The settings on record: DAMGO EC20, Fluo-4 calcium flux, at 10 µM; stronger effect = higher value. A general note: A change in cytosolic calcium serves as a functional read-out for many receptors and channels.

Assay [5] deals with Short transient receptor potential channel 4 (Mus musculus) (UniProt Q9QUQ5). Briefly: inhibitors of mouse TRPC4 channel, confirmation, cell-based, Fluo4, HEK293 TRPC4beta/mu-opioid (AID 2636;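 active = calcium signal cut by more than 3 SD below the full-agonist control yet still positive, in both repeats and the earlier primary screen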). The following applies: DAMGO, Fluo4 calcium flux, at 10 µM; stronger effect = higher value.
Assay [6] shares this target. The experiment in a line: inhibitors of mouse TRPC4 channel, confirmation, cell-based, second round, Fluo4, HEK293 TRPC4beta/mu-opioid, 1 µM (AID 2637;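 active = calcium signal ratio cut to more than 3 SD under the fully stimulated control mean yet still positive, in both repeats and the primary screen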). The following applies: Fluo4 calcium flux, DAMGO, at 1 µM; stronger effect = higher value.
Assay [7] has the same target. Briefly: mouse TRPC4 channel activators, dose response, cell-based, HEK293 TRPC4/mu-opioid, Fluo-4 calcium (AID 434937;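 active = primary screen activator hit with a dose response curve and TRPC4 channel activation at any tested dose; inactive = no activation, no dose response, or not a primary hit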).
The target is the same in assay [8]. Briefly: TRPC4 positive allosteric modulators, dose response, cell-based, HEK293 TRPC4/mu-opioid, Fluo-4 calcium, EC20 DAMGO (AID 434941;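 active = earlier screen potentiator hit that boosts the TRPC4 ion channel at some dose, with a dose response; inactive = no potentiation, no dose response, or not a prior hit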;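 note: calcium entry triggered by an EC20 dose of DAMGO at the co-expressed mu-opioid receptor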).
Assay [9] shares this target. Briefly: mouse TRPC4 channel inhibitors, dose response, cell-based, HEK293 TRPC4/mu-opioid, Fluo-4 calcium (AID 434942;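 active = primary screen inhibitor hit that blocks the TRPC4 channel at some tested dose, yielding a dose curve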).
Assay [10] addresses Short transient receptor potential channel 6 (Mus musculus) (UniProt Q61143). The experiment in a line: inhibition of mouse TRPC6 channel, confirmation, selectivity assay for TRPC4 inhibitor project, cell-based, HEK293, membrane potential dye, duplicate (AID 434948;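 active = active in primary screen and both duplicates, each dropping signal beyond three positive-control SD with fluorescence still positive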). The following applies: HEK293 TRPC6, membrane potential dye fluorescence, at 10 µM, stimulated with maximal-effect acetylcholine; stronger effect = higher value.

Assay [11] has the same target. The experiment in a line: activation of mouse TRPC6 channel, confirmation, selectivity assay for TRPC4 activator project, cell-based, HEK293, membrane potential dye, duplicate (AID 434950;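 active = membrane potential signal rise above negative control mean plus 3 SD in both duplicates, also active in the earlier TRPC4 screen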). The settings on record: HEK293 TRPC6, membrane potential fluorescence, at 10 µM; stronger effect = higher value.
The target is the same in assay [12]. The experiment in a line: TRPC6 potentiation by TRPC4 potentiator hits, confirmation, selectivity assay for TRPC4 potentiator project, HEK293 cells, membrane potential dye, duplicate (AID 434952;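 active = compound raising the membrane signal above positive-control mean plus 3 SD in both repeats, and a primary screen hit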). The settings on record: HEK293 TRPC6, membrane potential dye fluorescence, at 10 µM, maximal acetylcholine added after compound; stronger effect = higher value.
Assay [13] has as its target Short transient receptor potential channel 4 (Mus musculus) (UniProt Q9QUQ5). The experiment in a line: calcium flux activators in TRPC4/5HT1a cells, counter-screen for TRPC4 activator project, cell-based, second counter screen, HEK293 TRPC4/5HT1a, Fluo-4 (AID 434977;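 active = calcium signal rise above buffer-control mean plus 5 SD in both duplicates, and also a hit in the primary screen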). The following applies: Fluo-4 calcium flux, at 10 µM; stronger effect = higher value.
Assay [14] can be described thus: calcium flux inhibitors in TRPC4/5HT1a cells, confirmation, counter-screen for TRPC4 inhibitor project, cell-based, second counter screen, HEK293 TRPC4/5HT1a, Fluo-4 (AID 434978;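 active = primary screen active whose calcium signal fell more than 3 SD beyond the full-serotonin control mean in both duplicate plates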;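 note: serotonin given first at submaximal then at maximal dose after compound preincubation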). The following applies: Fluo-4 calcium flux, at 10 µM, serotonin added to trigger calcium flux; stronger effect = higher value.
In assay [15] the test system is TRPC4 (mouse), co-expressed with 5HT1a in HEK293. Briefly: calcium flux potentiators in TRPC4/5HT1a cells, confirmation, counter-screen for TRPC4 potentiator project, cell-based, second counter screen, HEK293 TRPC4/5HT1a, Fluo-4 (AID 434979;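 active = signal rise over 3 SD above mean of control wells given weak agonist, in both repeats and first screen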). The settings on record: Fluo-4 calcium flux, at 10 µM, serotonin added at its EC20 dose; stronger effect = higher value.
A short description of assay [16]: calcium flux activation in mu-opioid HEK293 cells, confirmation, counter-screen for TRPC4 activator project, cell-based, HEK293 mu-opioid receptor line (AID 449723;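 active = hit in primary screen, with calcium signal over 5 SD above buffer well mean in both duplicates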;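 note: counter screen cells carry the mu-opioid receptor alone and lack TRPC4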). The following applies: Fluo-4 calcium fluorescence, at 10 µM; stronger effect = higher value.
A short description of assay [17]: calcium flux enhancement in mu-opioid HEK293 cells, confirmation, counter-screen for TRPC4 allosteric potentiator project, cell-based, HEK293 mu-opioid receptor line (AID 449724;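 active = calcium signal rise more than 3 SD above the low-dose agonist control mean, in both duplicate plates and the primary screen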;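 note: HEK293 cells carrying mu-opioid receptor only with no TRPC4 channel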). The settings on record: Fluo-4 calcium flux, at 10 µM, compound added before EC20 DAMGO stimulus; stronger effect = higher value.

The structures appear in SMILES notation. For part of these data: Measured potencies and affinities stand elsewhere. Calls of active or inactive are those of the source.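 Rule for the calls, unless noted: active = primary screen hit whose fluorescence ratio, in both repeats, exceeds the weak agonist control mean by 3 SD; inactive = the rest.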

The results in this text go back to PubChem BioAssay.

Usually inhibition stands for the share of the control response that was lost under treatment.

Chain of Short transient receptor potential channel 4 (Mus musculus) (Q9QUQ5 whole entry, looked up): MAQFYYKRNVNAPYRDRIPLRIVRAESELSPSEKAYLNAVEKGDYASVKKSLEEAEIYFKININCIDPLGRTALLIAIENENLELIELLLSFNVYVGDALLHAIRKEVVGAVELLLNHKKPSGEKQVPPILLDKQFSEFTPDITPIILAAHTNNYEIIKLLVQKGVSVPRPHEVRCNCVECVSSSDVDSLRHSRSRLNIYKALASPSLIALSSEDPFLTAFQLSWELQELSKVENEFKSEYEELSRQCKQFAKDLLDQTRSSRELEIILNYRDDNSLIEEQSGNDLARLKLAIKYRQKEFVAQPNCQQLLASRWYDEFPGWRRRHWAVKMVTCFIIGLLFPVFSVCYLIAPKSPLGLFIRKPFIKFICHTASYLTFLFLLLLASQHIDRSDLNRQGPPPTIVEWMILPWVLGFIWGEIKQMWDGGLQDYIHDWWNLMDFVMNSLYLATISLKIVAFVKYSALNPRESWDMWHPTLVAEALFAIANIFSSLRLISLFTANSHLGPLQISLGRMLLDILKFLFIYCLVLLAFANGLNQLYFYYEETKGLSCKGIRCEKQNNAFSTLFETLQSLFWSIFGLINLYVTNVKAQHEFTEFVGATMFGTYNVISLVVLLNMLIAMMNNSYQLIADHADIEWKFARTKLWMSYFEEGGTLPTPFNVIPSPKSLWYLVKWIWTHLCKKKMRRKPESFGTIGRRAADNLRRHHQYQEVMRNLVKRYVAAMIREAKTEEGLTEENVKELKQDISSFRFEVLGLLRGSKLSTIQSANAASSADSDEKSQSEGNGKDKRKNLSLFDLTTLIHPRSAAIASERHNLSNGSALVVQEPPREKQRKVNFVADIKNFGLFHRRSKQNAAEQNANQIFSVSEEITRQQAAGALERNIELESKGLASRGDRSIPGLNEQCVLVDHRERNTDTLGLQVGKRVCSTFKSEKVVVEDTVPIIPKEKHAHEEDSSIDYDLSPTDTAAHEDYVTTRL
Chain of Short transient receptor potential channel 6 (Mus musculus) (Q61143 whole entry, looked up): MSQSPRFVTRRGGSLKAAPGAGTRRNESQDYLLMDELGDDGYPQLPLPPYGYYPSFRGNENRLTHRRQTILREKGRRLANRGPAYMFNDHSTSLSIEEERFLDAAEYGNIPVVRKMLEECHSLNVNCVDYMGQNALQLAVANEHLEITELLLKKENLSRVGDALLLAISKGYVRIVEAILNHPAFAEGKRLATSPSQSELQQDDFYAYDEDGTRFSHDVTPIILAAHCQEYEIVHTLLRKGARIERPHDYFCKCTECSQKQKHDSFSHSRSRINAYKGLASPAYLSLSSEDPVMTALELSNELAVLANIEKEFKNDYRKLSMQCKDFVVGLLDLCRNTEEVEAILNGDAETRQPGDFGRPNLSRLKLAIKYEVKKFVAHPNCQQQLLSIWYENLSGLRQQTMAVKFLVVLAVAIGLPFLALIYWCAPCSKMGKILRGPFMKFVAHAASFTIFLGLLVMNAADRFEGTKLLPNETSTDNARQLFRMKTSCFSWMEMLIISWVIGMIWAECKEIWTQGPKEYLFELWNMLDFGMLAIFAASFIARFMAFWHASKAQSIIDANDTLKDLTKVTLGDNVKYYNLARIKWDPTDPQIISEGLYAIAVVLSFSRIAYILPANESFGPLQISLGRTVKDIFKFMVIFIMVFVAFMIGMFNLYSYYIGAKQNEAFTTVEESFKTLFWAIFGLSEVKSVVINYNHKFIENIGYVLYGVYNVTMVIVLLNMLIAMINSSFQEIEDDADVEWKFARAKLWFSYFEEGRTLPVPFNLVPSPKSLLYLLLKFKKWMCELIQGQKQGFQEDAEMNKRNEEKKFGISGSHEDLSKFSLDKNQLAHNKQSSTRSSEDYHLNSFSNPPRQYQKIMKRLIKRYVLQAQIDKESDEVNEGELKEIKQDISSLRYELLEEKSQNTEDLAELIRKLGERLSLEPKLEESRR

As to `COc1ccccc1CCc1nnc(CCC(=O)NCCCOc2cccnc2)o1`, the result in [1], in assay [2], in [3], in [4], in assay [6] and in [7] was inactive. In addition, the outcome in assay [8], in [9], in assay [10], in [11], in assay [12] and in assay [13] was inactive. For the same compound, the result in assay [14], in assay [15], in [16] and in assay [17] was inactive. The inhibition in [5] was 48% (active).

Turning to `CN(Cc1ccco1)C(=O)Cn1ncc2c([nH]c3ccccc32)c1=O`, the result in assay [1], in assay [2], in [3], in assay [5], in [6] and in assay [7] was inactive. Moreover, the result in assay [8], in assay [9], in assay [10], in [11], in assay [12] and in [13] was inactive. Moreover, the outcome in [14], in assay [16] and in [17] was inactive. Further, the potentiation in [4] is 10% (active); in assay [15] it was 61.1% (active).

For `COc1cc(NC(=O)C(C)Oc2ccccc2)cc(OC)c1` (stereo not given), the outcome in [1], in assay [2], in [3], in assay [4], in assay [5] and in [6] was inactive. For the same compound, the outcome in [7], in assay [8], in assay [9], in [10], in [11] and in assay [12] was inactive. Also, the outcome in [13], in assay [14], in assay [15], in assay [16] and in assay [17] was inactive.

Regarding `O=C(Nc1c(F)cc(F)cc1Br)c1cc(-c2ccc(O)cc2)on1`, the outcome in assay [1], in assay [2], in assay [3], in assay [4], in assay [5] and in assay [6] was inactive. Moreover, the outcome in [7], in assay [8], in assay [9], in assay [10], in assay [11] and in [12] was inactive. In addition, the result in assay [13], in [14], in assay [15], in [16] and in assay [17] was inactive.

As to `CCOc1ccc2nc(N3CCCC(C(=O)NCC4CCCO4)C3)sc2c1` (stereo not given), the result in assay [1], in assay [2], in assay [3], in assay [4], in assay [5] and in assay [6] was inactive. Further, the outcome in [7], in assay [8], in assay [9], in assay [10], in assay [11] and in assay [12] was inactive. Besides, the outcome in assay [13], in assay [14], in assay [15], in [16] and in assay [17] was inactive.

For `CC(C)Cc1nc(Cl)c(C#N)c2c1CCCC2`, the outcome in [1], in [2], in assay [3], in assay [4], in assay [5] and in assay [6] was inactive. Also, the result in [7], in assay [8], in assay [9], in [10], in [11] and in [12] was inactive. Besides, the outcome in assay [13], in assay [14], in [15], in assay [16] and in assay [17] was inactive.

With `O=[N+]([O-])c1cc(Cc2ccccc2)cc(C=Nc2ccc(N3CCOCC3)cc2)c1O`, the result in assay [1], in [2], in assay [3], in assay [4], in assay [5] and in assay [6] was inactive. The result in assay [7], in assay [8], in assay [9], in assay [10], in assay [11] and in assay [12] was inactive. For the same compound, the outcome in assay [13], in assay [14], in assay [15], in [16] and in [17] was inactive.

For `CCCCN1CCc2c1nc1ccc(Br)cc1c2N`, the outcome in assay [1], in assay [2], in assay [3], in assay [4], in assay [5] and in assay [6] was inactive. Also, the outcome in assay [7], in assay [8], in assay [9], in assay [10], in [11] and in assay [12] was inactive. Moreover, the result in assay [13], in assay [14], in assay [15], in assay [16] and in [17] was inactive.

Regarding `CCN1CCN(c2ccc(S(=O)(=O)N3CCCCC3)cc2NC(=O)c2cccc(C(F)(F)F)c2)CC1`, the result in assay [1], in assay [2], in assay [3], in [5], in assay [6] and in assay [7] was inactive. For the same compound, the result in [8], in assay [9], in [10], in assay [11], in assay [12] and in assay [13] was inactive. In addition, the result in assay [14], in [16] and in assay [17] was inactive. Further, the potentiation in [4] is 21% (active); in [15] it was 21.1% (active).

As to `Cc1ccc2oc(C(=O)N3CCC(O)(c4ccccc4)CC3)c(C)c2c1`, the outcome in assay [1], in assay [2], in assay [3], in assay [5], in assay [6] and in assay [7] was inactive. Moreover, the outcome in assay [8], in assay [9], in [10], in assay [11], in [12] and in assay [13] was inactive. Also, the result in assay [14], in [16] and in [17] was inactive. The values for the potentiation in assay [4] and in assay [15] were 11% (active) and 27.2% (active), respectively.

With `CCn1c(/C=C/Nc2ccccc2)[n+](CC)c2ccc(Cl)cc21`, the outcome in [1], in assay [2], in assay [3], in assay [4], in assay [5] and in assay [6] was inactive. Also, the outcome in assay [7], in assay [8], in assay [9], in assay [10], in assay [11] and in assay [12] was inactive. The outcome in assay [13], in assay [14], in [15], in assay [16] and in [17] was inactive.

For `CN(C)CCCn1c(=O)n(CCc2ccccc2)c(=O)c2c3c(sc21)CCCCC3`, the result in assay [1], in assay [2], in assay [3], in [4], in [5] and in [6] was inactive. Moreover, the result in assay [7], in assay [8], in assay [9], in assay [10], in assay [11] and in assay [12] was inactive. In addition, the outcome in [13], in [14], in assay [15], in assay [16] and in [17] was inactive.

With `CSc1ccccc1OC1CCN(Cc2ccccc2)CC1`, the outcome in [1], in [2], in assay [3], in assay [4], in [5] and in assay [6] was inactive. The result in assay [7], in [8], in assay [9], in assay [10], in assay [11] and in assay [12] was inactive. Besides, the outcome in assay [13], in assay [14], in [15], in assay [16] and in assay [17] was inactive.

With `CC(=O)Nc1ccc(S(=O)(=O)N2CCN(CCCOc3cc(C)ccc3C)CC2)cc1`, the result in assay [1], in assay [2], in assay [3], in [5], in assay [6] and in assay [7] was inactive. Besides, the outcome in [8], in assay [9], in assay [10], in assay [11], in assay [12] and in assay [13] was inactive. In addition, the outcome in [14], in assay [15], in [16] and in assay [17] was inactive. In assay [4], the potentiation was 24% (active).

Regarding `CN(C)CCCNC(=O)/C=C/c1ccc(OCc2c(F)cccc2Cl)cc1`, the result in [1], in assay [2], in assay [3], in assay [4], in assay [5] and in [6] was inactive. Further, the outcome in [7], in [8], in assay [9], in [10], in [11] and in assay [12] was inactive. In addition, the outcome in [13], in [14], in assay [16] and in assay [17] was inactive. Further, the potentiation in assay [15] was 16.2% (active).
